Experimental findings from PubChem BioAssay AID2685 (National Center for Advancing Translational Sciences (NCATS), 2010) are described below.

In all, about 320,000 compounds went through this assay and about 2,100 (0.66%) were called active. Roughly 53% stayed inconclusive and do not appear here. This is one part of a sample in which actives are shown more often than they occur. Calls follow the shape of the dose curve; as a rule, active = well fitted inhibition curve with a large enough effect in the signal ratio, with a control signal flat (not every such curve was filed as active); inconclusive = small, poorly fitted or top-dose-only effect, or effect the other way, or a change in a side signal; inactive = flat fitted curve, though single readings scatter; the % refers to the signal ratio.
Potency is read from the fitted curve at half-maximal effect.

This experiment can be described thus: qHTS Assay for Lipid Storage Modulators in Drosophila S3 Cells.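 As to cell number change: cells counted by Cell Tracker Red CMTPX staining in the red channel.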 The note with it: BODIPY lipid droplet fluorescence, 18-24 h, cells fed with added oleic acid; cell number change: measured here: cell count max response; series mostly up to 46.1 µM. The gist of the method:
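Drosophila S3 cells loaded with oleic acid (400 uM, as added) and compounds at several concentrations; lipid droplets imaged by 488-nm laser-scanning cytometry, 500–530 nm intensity and object ratio to cell channel. Percent activity normalized to 20 uM Triacsin C.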
Background: Quantitative high-throughput screening tests each substance at several concentrations.
Turning to `CC(=O)c1c(C)[nH]c(C(=O)OCC(=O)N2CC(=O)Nc3ccccc32)c1C`, the Potency entry is “inactive” and the cell number change came out at 17.6%.
In the same order, the values of `Cn1c(=O)c2sccc2n2c(CCCC(=O)NCc3ccco3)nnc12` are “inactive” and -10.3%.
In the same order, the values of `CCOc1ccc(S(=O)(=O)N2CCN(C(=O)c3cc(C4CC4)nn3-c3ccccc3)CC2)cc1` are “inactive” and -18%.
In the same order, the values of `O=C1C2C(c3cccc(/C=C/c4ccccc4)c3)CC=CC2C(c2ccc(C(F)(F)F)cc2)N1Cc1ccccc1` (centres undefined) are “inactive” and -0.28%.
Consider `O=C(c1ccc(S(=O)(=O)Nc2cccc(C(F)(F)F)c2)cc1)N1CCC1`, for which the Potency result was “inactive” and the cell number change is 1.62%.
In the same order, the values of `COc1ccc(C(=O)N(CCc2ccccc2)Cc2cccs2)c(OC)c1` are 13 µM (active) and -11.1%.
In the same order, the values of `CC(C)CC(=O)NC1(C(F)(F)F)C(=O)Nc2c1c(=O)n(C)c(=O)n2C` (centres undefined) are 3.66 µM (active) and 2.2%.
In the case of `CCc1c(O)nc(SCC(=O)Nc2ccccc2OC)n(-c2ccccc2C)c1=O`, the Potency entry was “inactive”.
Consider `COc1cccc(C(=O)COc2cccc(NC(=O)c3ccco3)c2)c1`, for which the Potency result was “inactive” and the cell number change is 29%.
In the same order, the values of `CCCN(CCC)CCCNC(=O)c1cn(CC)c2ccc(S(=O)(=O)N3CCOCC3)cc2c1=O` are “inactive” and 5.34%.
In the same order, the values of `Cc1cc(C)n2nc(C(=O)OCC(=O)NNC(=O)c3ccc(Cl)cc3)nc2n1` are “inactive” and -14.4%.
In the same order, the values of `Cc1ccc(-n2nc(C)c(C(=O)N3CCN(C(=O)c4ccco4)CC3)c2-n2cccc2)cc1` are 16.4 µM (active) and -18.3%.
For `COc1ccc(NC(=O)C2CCCN2C(=O)NCc2ccccc2)cc1OC` (centres undefined), the Potency result was “inactive” and the cell number change was found to be 1.64%.
In the same order, the values of `Cn1c(N)c(C(=O)COC(=O)CNS(=O)(=O)c2cccc(Cl)c2)c(=O)n(C)c1=O` are “inactive” and -1.55%.
In the same order, the values of `CC1(C)Cc2c(c(=S)nc(-c3ccccc3)n2CCO)CO1` are 0.259 µM (active) and -12.1%.
In the same order, the values of `O=C(O)c1ccccc1-c1ccccc1C(=O)Nc1cccc(-c2nc3ccccc3o2)c1` are “inactive” and 14.5%.
Regarding `CCOC(=O)C1(CC2CC2)CCN(C(=O)c2ocnc2C)CC1`, the Potency result was “inactive” and the cell number change is -6.88%.
In the same order, the values of `C/C(=N\O)C(=O)Nc1ccccc1` are “inactive” and 5.48%.
`COc1cccc(/C=C2\SC(=S)N(CCCC(=O)N3CCCCC3CCO)C2=O)c1` (centres undefined): the Potency entry was “inactive”.
For the compound `O=C(c1ccccc1C(=O)N1CCN(c2ccc(F)cc2)CC1)N1CCN(c2ccc(F)cc2)CC1`, the Potency was 2.59 µM (active) and the cell number change is -27%.
In the same order, the values of `O=c1cc2c(n[nH]1)-c1ccccc1CC2` are “inactive” and 1.15%.
In the same order, the values of `COc1ccc(-c2nc(CCNC(=O)c3ccc(Br)o3)cs2)cc1` are “inactive” and 29.2%.
Consider `N=c1oc2ccc(Br)cc2cc1C(=O)NC1CCCCCC1`, for which the Potency result is “inactive” and the cell number change was determined as -5.41%.
In the same order, the values of `COc1cccc(/C(C)=N/NC(=O)c2cc(-c3cccnc3)nc3ccccc23)c1` are “inactive” and 11.2%.
`O=C(CS(=O)(=O)c1ccccc1)Nc1ncc([N+](=O)[O-])s1`: the Potency entry is “inactive” and the cell number change came to -6.25%.
In the same order, the values of `O=C(CN1C(=O)S/C(=C\c2ccccc2F)C1=O)NC1C=CS(=O)(=O)C1` (centres undefined) are “inactive” and -3.44%.
As to `O=C(O)CC1C(=O)NCCN1CCCc1ccccc1` (centres undefined), the Potency entry is “inactive”.
`O=C1CCCC(=O)N1c1ccc(N2CCN(c3ccc([N+](=O)[O-])cc3)CC2)c([N+](=O)[O-])c1`: the Potency is 20.6 µM (active) and the cell number change was -26.2%.
In the same order, the values of `C/C(=N/NC(=O)CN(c1ccccc1)S(=O)(=O)c1ccccc1)c1ccccc1O` are “inactive” and 19.6%.
As to `O=[N+]([O-])c1cccc(S(=O)(=O)NCCc2ccccc2)c1`, the Potency result was “inactive” and the cell number change was found to be -15.1%.
In the same order, the values of `Cc1cc(C)cc(NC(=O)c2sc3nc4n(c(=O)c3c2C)CCC4)c1` are 18.4 µM (active) and -23.1%.
Take `CCOC(=O)CNC(=O)CSc1nnc(-c2ccco2)n1Cc1ccco1`: the Potency result was “inactive” and the cell number change is -21.7%.
As to `Cc1cc(OC(C)C(=O)NNC(=O)Nc2ccc(F)cc2F)cc(C)c1Cl` (centres undefined), the Potency result is “inactive” and the cell number change is 12.3%.
Turning to `COC(=O)c1ccc(CSc2nc3ccccc3c(=O)n2N)cc1`, the Potency entry was “inactive” and the cell number change is -1.8%.
As to `CCN1C(=O)[C@@H]2[C@@H](c3ccc(-c4ccccc4)cc3)N3CCCC[C@@]3(C(=O)OC)[C@@H]2C1=O`, the Potency entry was “inactive” and the cell number change came out at 15.8%.
With `COc1ccc2nc(NC(=O)CCN3C(=S)NC(C)(C)CC3C)sc2c1` (centres undefined), the Potency entry was “inactive”.
For the compound `CCOc1ccccc1C(=O)N1CCC(n2nnc3cc(C(F)(F)F)ccc32)CC1`, the Potency entry was “inactive”.
Consider `Cn1c(C(=O)N2CCN(c3ccc(Cl)cc3)CC2)cc2c(=O)[nH]c3ccccc3c21`, for which the Potency result is “inactive” and the cell number change was 18.3%.
As to `Cc1ccc(Nc2cc(C)nc3ncnn23)c(Cl)c1`, the Potency entry is “inactive” and the cell number change was found to be 1.99%.
In the case of `COc1cc(=O)[nH]c(SC(C)C(=O)Nc2nc3c(s2)CCCC3)n1` (centres undefined), the Potency result was “inactive” and the cell number change came to 7.98%.
For `COc1cccc(OC)c1NC(=O)C1CCCN1C(=O)NCc1ccccc1` (centres undefined), the Potency was 29.1 µM (active) and the cell number change was found to be -20.9%.
In the same order, the values of `CC(=O)Nc1nc(=O)c2ccccc2s1` are “inactive” and -8.23%.
With `Cn1cccc2[nH]c(=O)nc1-2`, the Potency result was “inactive” and the cell number change worked out at 10.2%.
Take `CC1(C)CC(=O)C=C(Nc2ccc(F)cc2)C1`: the Potency entry is “inactive”.
Take `Cc1nc2ccccn2c1C(=O)NNC(=O)Nc1cccc(C(F)(F)F)c1`: the Potency was 1.46 µM (active) and the cell number change was found to be -6.44%.
In the same order, the values of `COc1ccc(-c2[nH]ncc2/C=N/NC(=O)c2ccc(Br)cc2)c(OC)c1` are “inactive” and 3.28%.
In the same order, the values of `Cc1ccc(-c2csc3ncnc(N4CCN(c5ccccc5O)CC4)c23)cc1` are “inactive” and 7.78%.
In the same order, the values of `O=C(c1ccccc1)N1CCN(CC(O)COC2CCCCC2)CC1` (centres undefined) are “inactive” and 4.36%.
`CC(C)C(NC(=O)COc1ccccc1)C(=O)O` (centres undefined): the Potency is 32.6 µM (active) and the cell number change is -18.5%.
In the same order, the values of `CCCCN(C(=O)c1ccccc1OCc1ccc(F)cc1)c1c(N)n(CCC)c(=O)[nH]c1=O` are “inactive” and -14.3%.
In the same order, the values of `O=C1NC2(Nc3ccccc31)C(=O)Nc1ccc(Br)cc12` (centres undefined) are “inactive” and -0.207%.
In the same order, the values of `COC(=O)c1cccc(C23CC4(C2)[C@H](CN(Cc2cccnc2)[C@@H]4c2ccccc2)C3c2ccc(Cl)nc2)c1` (some centres undefined) are “inactive” and 17.9%.
With `CCN(Cc1ccccc1)c1ccc(/C=N/NC(=S)NC(C)C)cc1`, the Potency result was “inactive” and the cell number change came to -13%.
In the same order, the values of `O=C(CSC1=NCCS1)N1CCN(c2ccccc2)CC1` are “inactive” and -11.5%.
In the same order, the values of `CC(C)c1ccc(NC(=O)C(c2ccccc2)N2CCN(C(=O)c3ccco3)CC2)cc1` (centres undefined) are 20.6 µM (active) and -35.1%.
In the same order, the values of `COCCCn1c(=O)c2sccc2n2c(CCCC(=O)NCC3CCCO3)nnc12` (centres undefined) are 18.4 µM (active) and 11.8%.
`CCc1ccc(-c2cc(C)no2)cc1S(=O)(=O)N1CCCN(Cc2ccc(F)cc2)C1`: the Potency entry was “inactive” and the cell number change was found to be 2.69%.
In the same order, the values of `O=C(Nc1ccc(F)cc1)N1CCCN(c2ccc(C(F)(F)F)cn2)CC1` are “inactive” and -1.28%.
In the same order, the values of `Cc1cc(OCC(=O)NNC(=S)NCC2CCCO2)cc(C)c1Cl` (centres undefined) are “inactive” and -9.63%.
In the same order, the values of `COc1ccc(N2CCCC2)c(NC(=O)c2ccc(Br)o2)c1` are “inactive” and 13.9%.
